Screens deposited in PubChem BioAssay by several laboratories.
This is a sample that favours compounds with a hit; in the whole collection about 0.99% have one here.
LANA DNA inh = inhibitors of KSHV C-LANA binding to DNA, primary screen, biochemical, fluorescence polarization, FAM-LBS DNA, MBP-C-LANA, single point | hit rate 0.078% among 340,000 | inhibition, % at 9 µM | AID 504423, 2011;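 active = highest replicate inhibition at or above 60% at 9 µM, even if other replicates fall short; inactive = all replicates below 60% inhibition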;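 note: 0% = neutral control wells and 100% = 4 µM acridine orange control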
LANA-H2A inh = blockers of LANA interaction with H2A/H2B – biochemical, FP readout, HTS, primary screen; cell-free LANA-H2A/H2B peptide, fluorescence polarization; inhibition, % (no concentration beside the values); hit rate 0.6% among 320,000; in the data active = inhibition mostly above about 10%, no sharp cut-off; inactive = mostly below about 6.7%
Target sequence (Q9QR71 whole entry, looked up): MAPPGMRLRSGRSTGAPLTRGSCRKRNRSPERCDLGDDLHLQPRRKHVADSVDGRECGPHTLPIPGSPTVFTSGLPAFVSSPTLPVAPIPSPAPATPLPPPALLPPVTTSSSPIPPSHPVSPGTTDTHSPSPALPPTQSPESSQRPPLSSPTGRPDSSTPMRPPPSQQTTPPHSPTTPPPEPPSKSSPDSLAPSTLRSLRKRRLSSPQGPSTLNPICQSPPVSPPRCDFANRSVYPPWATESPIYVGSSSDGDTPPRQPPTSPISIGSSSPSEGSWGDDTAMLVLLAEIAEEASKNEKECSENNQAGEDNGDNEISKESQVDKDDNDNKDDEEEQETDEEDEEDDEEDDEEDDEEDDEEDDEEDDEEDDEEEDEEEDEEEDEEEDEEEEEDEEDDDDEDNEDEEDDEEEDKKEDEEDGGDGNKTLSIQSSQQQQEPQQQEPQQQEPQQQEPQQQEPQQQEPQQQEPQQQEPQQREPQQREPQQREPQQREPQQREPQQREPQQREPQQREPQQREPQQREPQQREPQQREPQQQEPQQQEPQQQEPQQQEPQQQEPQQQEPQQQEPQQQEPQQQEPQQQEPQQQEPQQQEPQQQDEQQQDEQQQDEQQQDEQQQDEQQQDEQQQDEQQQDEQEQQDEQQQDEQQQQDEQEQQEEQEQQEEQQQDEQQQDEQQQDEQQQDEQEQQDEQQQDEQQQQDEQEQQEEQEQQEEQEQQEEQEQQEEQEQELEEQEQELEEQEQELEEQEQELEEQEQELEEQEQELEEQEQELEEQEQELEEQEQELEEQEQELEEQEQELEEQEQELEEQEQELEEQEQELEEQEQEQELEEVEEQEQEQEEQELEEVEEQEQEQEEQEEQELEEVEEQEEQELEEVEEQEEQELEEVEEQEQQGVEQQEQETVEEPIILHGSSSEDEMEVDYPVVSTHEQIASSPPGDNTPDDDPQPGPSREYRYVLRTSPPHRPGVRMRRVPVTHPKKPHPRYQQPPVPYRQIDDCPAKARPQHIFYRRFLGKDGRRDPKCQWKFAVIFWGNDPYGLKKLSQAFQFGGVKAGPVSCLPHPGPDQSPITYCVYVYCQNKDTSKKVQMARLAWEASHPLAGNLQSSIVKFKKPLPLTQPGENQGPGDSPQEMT
Keap1 Nrf2 FP = Keap1-Nrf2 protein-protein interaction inhibitors, primary screen, biochemical, fluorescence polarization, single point; Keap1 Kelch-Nrf2 peptide fluorescence polarization, 1536-well; inhibition, % at 9.4 µM; hit rate 0.15% among 340,000; AID 504523, 2011; in the data active = inhibition above about 12%;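 note: human Keap1 Kelch domain with fluorescein labeled Nrf2 9mer peptide probe; 0% = neutral control wells and 100% = peptide positive control; higher means more block of Keap1 binding to Nrf2 peptide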
Cardiac RTF inh = cardiac RTF calcium sensitivity inhibitors, primary screen, biochemical, IANBD-TnC fluorescence, EC70 calcium; hit rate 0.12% among 340,000; IANBD-labeled cardiac RTF, Ca2+ fluorescence; inhibition, % at 7.15 µM; Troponin I, cardiac muscle (Homo sapiens) + Troponin T, cardiac muscle (Homo sapiens) + …;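 active = inhibition above the mean inhibition of all tested compounds plus 3 SD, cut at about 17% in these data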;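 note: assay run at fixed EC70 calcium of 1.6 mM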
cardiac RTF act = cardiac RTF calcium sensitivity activators, primary screen, biochemical, IANBD-TnC fluorescence, EC20 calcium; Troponin I, cardiac muscle (Homo sapiens) + Troponin T, cardiac muscle (Homo sapiens) + …; IANBD-labeled TnC RTF fluorescence at EC20 calcium; 0% EC20 calcium, 100% full calcium; activation, % at 7.2 µM; hit rate 0.24% among 340,000; AID 493008, 2010;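 active = activation above the mean over all tested compounds plus 3 SD, cut at about 30% in these data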;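 note: rise in fluorescence read as greater calcium sensitivity of cardiac thin filaments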
The depositor's hits bear a star; ! = not confirmed by another sample.

What do the screens show for `Cc1nn(Cc2c(F)c(F)c(F)c(F)c2F)c(C)c1NC(=O)c1nn(C)c(C)c1Br`?
LANA DNA inh: -0.8; LANA-H2A inh: -3.8; Keap1 Nrf2 FP: 2.3; Cardiac RTF inh: 1.9; cardiac RTF act: 46.5*

Results for CS(=O)(=O)c1ccc(Cl)c(NC(=O)COC(=O)CNC(=O)c2sc3ccccc3c2Cl)c1 ?
LANA DNA inh: -1.8; LANA-H2A inh: 5.0; Keap1 Nrf2 FP: -4.8; Cardiac RTF inh: -1.5; cardiac RTF act: 6.7

What do the screens show for `CC(C)c1cc(C(=O)Nc2cc(Br)ccc2O)no1`?
LANA DNA inh: -0.9; LANA-H2A inh: -0.6; Keap1 Nrf2 FP: -4.0; Cardiac RTF inh: -17.0; cardiac RTF act: 0.1

How did CCCNC(=O)Cn1c(=O)/c(=C/c2ccc(-c3ccc([N+](=O)[O-])cc3)o2)s/c1=C\C(=O)C(C)(C)C do in these assays?
LANA DNA inh: 1.4; Keap1 Nrf2 FP: -7.9; Cardiac RTF inh: -75.4; cardiac RTF act: 52.3*

Results for Cn1c(C(=O)N2CCN(Cc3ccccc3)CC2)cc2c(=O)n(C)c3ccccc3c21 ?
LANA DNA inh: -1.1; LANA-H2A inh: 10.5; Keap1 Nrf2 FP: -4.2; Cardiac RTF inh: -0.9; cardiac RTF act: -6.7

How did COc1cccc(N=C2CC(C)(C)CC(=O)/C2=C(/O)c2ccccc2)c1 do in these assays?
LANA DNA inh: 0.7; LANA-H2A inh: -1.4; Keap1 Nrf2 FP: -2.4; Cardiac RTF inh: -8.8; cardiac RTF act: 6.3

How did CCOc1ccccc1OCCCC(=O)Nc1ccc(Cl)c(S(=O)(=O)N2CCOCC2)c1 do in these assays?
LANA DNA inh: -0.1; LANA-H2A inh: 29.6*; Keap1 Nrf2 FP: 5.5; Cardiac RTF inh: 2.3; cardiac RTF act: -3.1

What do the screens show for `Cc1cccc(OCCCC(=O)Nc2ccc(Cl)c(S(=O)(=O)N3CCOCC3)c2)c1`?
LANA DNA inh: -0.6; LANA-H2A inh: 1.1; Keap1 Nrf2 FP: -3.1; Cardiac RTF inh: 6.4; cardiac RTF act: -6.0

What do the screens show for `Cc1cc(-c2ccccc2)nc2c(Br)c(=O)[nH]n12`?
LANA DNA inh: -1.0; LANA-H2A inh: 13.1*; Keap1 Nrf2 FP: -0.6; Cardiac RTF inh: 0.6; cardiac RTF act: -3.7

How did CC1(C)C(C#N)=C(N)OC2=C1C(=O)CCC2 do in these assays?
LANA DNA inh: -1.2; LANA-H2A inh: 18.4*; Keap1 Nrf2 FP: -6.1; Cardiac RTF inh: -14.9; cardiac RTF act: 8.0

How did CC1CCN(c2ccc3c(c2)S(=O)(=O)c2cccc(C(=O)NC4CCCCC4)c2C3=O)CC1 do in these assays?
LANA DNA inh: 1.6; LANA-H2A inh: -0.8; Keap1 Nrf2 FP: -9.2; Cardiac RTF inh: -15.3; cardiac RTF act: 33.0*

How did CC(C)c1cc(C(=O)Nc2cc(Cl)ccc2O)no1 do in these assays?
LANA DNA inh: -1.6; LANA-H2A inh: 12.6*; Keap1 Nrf2 FP: -0.7; Cardiac RTF inh: -3.3; cardiac RTF act: 0.0

How did CCN(CC)c1ccc(CN(C(=O)c2ccco2)C2CCS(=O)(=O)C2)cc1 (stereo unspecified) do in these assays?
LANA DNA inh: -1.1; LANA-H2A inh: -0.8; Keap1 Nrf2 FP: 0.4; Cardiac RTF inh: -3.0; cardiac RTF act: 1.3

How did CC(C)CC1C(C#N)=C(N)Oc2n[nH]c(-c3ccccc3)c21 (stereo unspecified) do in these assays?
LANA DNA inh: -1.6; LANA-H2A inh: -2.4; Keap1 Nrf2 FP: 5.0; Cardiac RTF inh: -6.8; cardiac RTF act: -3.5

What do the screens show for `CCN1C/C(=C/c2cccs2)c2nc3ccccc3c(C(=O)O)c2C1`?
LANA DNA inh: 7.9; LANA-H2A inh: 11.3*; Keap1 Nrf2 FP: -0.2; Cardiac RTF inh: -23.6; cardiac RTF act: 3.3

What do the screens show for `C=CC[C@@H](CC(=O)NCCO)C(=O)N[C@@H](COC(=O)[C@@H](CC=C)Cc1ccc(F)cc1)Cc1c[nH]c2ccccc12`?
LANA DNA inh: 1.8; LANA-H2A inh: -0.1; Keap1 Nrf2 FP: -6.6; Cardiac RTF inh: 7.7; cardiac RTF act: 2.6

How did CCOC(=O)c1cnc2ccccc2c1NCCO do in these assays?
LANA DNA inh: -0.2; LANA-H2A inh: 16.0*; Keap1 Nrf2 FP: -2.0; Cardiac RTF inh: 0.8; cardiac RTF act: -6.7

What do the screens show for `CC(=O)Oc1ccc(C(=O)Nn2cnnc2)cc1`?
LANA DNA inh: -0.3; LANA-H2A inh: 18.5*; Keap1 Nrf2 FP: -2.5; Cardiac RTF inh: -6.3; cardiac RTF act: -1.4

Results for C=CCN1C(=O)/C(=C\c2ccc(Cl)cc2)N=C1SCC(=O)NC1CCCCC1 ?
LANA DNA inh: -0.2; LANA-H2A inh: 0.1; Keap1 Nrf2 FP: -7.3; Cardiac RTF inh: -1.9; cardiac RTF act: 2.1

What do the screens show for `Cc1cc(C)n(CC(O)Cn2c3ccc(Br)cc3c3cc(Br)ccc32)c(=O)n1` (stereo unspecified)?
LANA DNA inh: 0.3; LANA-H2A inh: 15.5*; Keap1 Nrf2 FP: 1.7; Cardiac RTF inh: -1.4; cardiac RTF act: -33.5

What do the screens show for `CCOC(=O)C1=CN(C)C=C(C(=O)OCC)C1c1ccsc1`?
LANA DNA inh: 0.4; LANA-H2A inh: -6.6; Keap1 Nrf2 FP: -3.2; Cardiac RTF inh: -3.8; cardiac RTF act: -1.2

What do the screens show for `Cc1nn(Cc2c(F)c(F)c(F)c(F)c2F)c(C)c1NC(=O)c1nn(C)cc1Br`?
LANA DNA inh: 0.1; LANA-H2A inh: 2.5; Keap1 Nrf2 FP: -1.9; Cardiac RTF inh: -2.0; cardiac RTF act: 3.9

What do the screens show for `CCCOc1ccc(C(F)(F)F)cc1NS(=O)(=O)c1ccc(Cl)nc1`?
LANA DNA inh: 0.7; Keap1 Nrf2 FP: -1.4; Cardiac RTF inh: -11.7; cardiac RTF act: 1.6

What do the screens show for `CN(C(=O)COc1ccc(Cl)cc1Br)C1CCCCC1`?
LANA DNA inh: -2.5; LANA-H2A inh: 53.0*; Keap1 Nrf2 FP: 3.1; Cardiac RTF inh: -7.8; cardiac RTF act: 1.5

How did CN1Cc2c(N)cccc2C(c2ccccc2)C1 (stereo unspecified) do in these assays?
LANA DNA inh: 7.6; LANA-H2A inh: 0.0; Keap1 Nrf2 FP: 2.7; Cardiac RTF inh: -14.7; cardiac RTF act: 31.2*!

Results for Cc1ccc(S(=O)(=O)N(CC(=O)NCC2CCCO2)C2CCCCC2)cc1 (stereo unspecified) ?
LANA DNA inh: -0.1; LANA-H2A inh: 1.9; Keap1 Nrf2 FP: -1.5; Cardiac RTF inh: -10.4; cardiac RTF act: -4.8

What do the screens show for `CC(C)[C@H](NC(=O)c1cccc(S(=O)(=O)N2CCCC2)c1)c1nc2ccccc2[nH]1`?
LANA DNA inh: -0.8; LANA-H2A inh: 1.8; Keap1 Nrf2 FP: -1.5; Cardiac RTF inh: -5.5; cardiac RTF act: -1.4

What do the screens show for `COc1ccccc1/C=C/C=C1\Oc2c(ccc(O)c2CN2CCN(CCO)CC2)C1=O`?
LANA DNA inh: -0.6; LANA-H2A inh: -27.8; Keap1 Nrf2 FP: -148.4; Cardiac RTF inh: -222.4; cardiac RTF act: 239.3*

How did O=C(COC(=O)c1c2c(nc3ccccc13)/C(=C/c1ccco1)CC2)NC1CCCC1 do in these assays?
LANA DNA inh: 0.8; Keap1 Nrf2 FP: 1.9; Cardiac RTF inh: 17.4*; cardiac RTF act: -7.1

What do the screens show for `O=C(NCC1(N2CCOCC2)CCCCC1)c1cccc(S(=O)(=O)Nc2ccc(F)cc2)c1`?
LANA DNA inh: 0.4; LANA-H2A inh: -4.6; Keap1 Nrf2 FP: -2.2; Cardiac RTF inh: 2.7; cardiac RTF act: -1.7
